Assay outcomes as filed in PubChem.
ssDAF-12 act: activators of S. stercoralis DAF-12 nuclear receptor. HEK293 ssDAF-12/GRIP1 lit1-tk-luc reporter, luminescence; % of 3 µM dafachronic acid response. activation, % at 6.8 µM. 1% of 370,000 active. AID 652126;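 active = activation above the mean over all tested compounds plus 3 SD, cut at about 0.9% in these data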;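 also: 0% = DMSO-only wells and 100% = 3 µM delta7-dafachronic acid wells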
DAX1 inh-1: DAX1 (NR0B1) inhibition, primary screen; HEK293T StAR-luciferase reporter, SF-1/DAX-1 repression relief; inhibition, % at 6.8 µM; AID 652010; 1.1% of 370,000 active;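 active = inhibition above the mean over all tested compounds plus 3 SD, cut at about 3.6% in these data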;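 also: 0% = DAX-1 cells with DMSO and 100% = cells lacking DAX-1 with DMSO; higher inhibition means more luminescence from relief of DAX-1 repression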
DAX1 inh-2: NR0B1 (DAX1) inhibition. AID 504766. HEK293 Gal4-DAX1 luciferase reporter, luminescence. 0.99% of 340,000 active. inhibition, % at 6.75 µM;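 active = inhibition above the mean over all tested compounds plus 3 SD, cut at about 4.2% in these data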;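 also: 0% = DAX1-transfected cells with DMSO and 100% = empty-vector control cells with DMSO; inhibition shows as a rise in luminescence from relieved DAX1 repression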
hcDAF12 agonist: activates DAF-12 receptor from parasite H. contortus | HEK293 hcDAF-12 lit1-tk-luc reporter, luminescence; 0% DMSO, 100% Δ7-dafachronic acid | 1.4% of 370,000 active | activation, % at 6.8 µM;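 active = activation above the mean of all tested compounds plus 3 SD, cut at about 5.5% in these data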;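 also: 100% = response to 3 µM Δ7-dafachronic acid high control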
hgDAF12 agonist: activates the H. glycines DAF-12 receptor ligand-binding domain | HEK293 GAL4-hgDAF12 UAS-luciferase reporter, agonist luminescence; normalized to butyrate control | activation, % at 6.8 µM | 1.8% of 370,000 active;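 active = activation above a cutoff set at the mean of all screened compounds plus 3 SD, cut at about 10% in these data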;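 also: 0% = DMSO wells and 100% = sodium butyrate wells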
LXR ag: counter-screen for hcDAF-12 agonists: agonists of human LXR-beta | shares compounds with hcDAF12 agonist | HEK293 Gal4-LXR tk-luc reporter, luminescence, 24 h; normalized: DMSO 0%, positive control 100% | activation, % at 6.8 µM | 3,400 tested, under 10 active | AID 743027;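 active = mean percent activation of the reporter above a cutoff set as the average over tested compounds plus their standard deviation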
Target sequence (P55055 whole entry, looked up, the tested form may be a part): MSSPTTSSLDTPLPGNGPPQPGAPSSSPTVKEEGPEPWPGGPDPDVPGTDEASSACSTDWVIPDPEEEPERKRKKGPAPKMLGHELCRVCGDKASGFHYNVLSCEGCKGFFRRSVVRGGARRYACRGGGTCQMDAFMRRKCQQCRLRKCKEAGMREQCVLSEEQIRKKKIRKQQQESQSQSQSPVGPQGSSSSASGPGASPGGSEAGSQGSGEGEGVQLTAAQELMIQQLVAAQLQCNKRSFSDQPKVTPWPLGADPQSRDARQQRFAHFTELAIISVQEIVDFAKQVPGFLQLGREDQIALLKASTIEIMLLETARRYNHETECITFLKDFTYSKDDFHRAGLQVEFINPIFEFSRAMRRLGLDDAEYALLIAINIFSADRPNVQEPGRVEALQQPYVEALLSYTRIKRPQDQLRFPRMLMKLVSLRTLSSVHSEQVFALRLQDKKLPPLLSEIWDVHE
hcDAF12 conf: hcDAF-12 agonism, confirmation assay; shares compounds with hcDAF12 agonist; 61% of 3,400 active; AID 743032; activation, % at 6.8 µM; HEK293 hcDAF-12 lit1-tk-luc reporter, luminescence; % of Δ7-dafachronic acid response;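 active = mean activation across triplicate tests above the threshold derived from the earlier primary screen, cut at about 5.5% in these data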;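 also: 0% = DMSO only wells and 100% = 3 µM Δ7-dafachronic acid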
hgDAF12 conf: confirmation of H. glycines DAF-12 agonists; shares compounds with hgDAF12 agonist; HEK293 GAL4-hgDAF12 luciferase reporter, agonist mode; percent of butyrate response; activation, % at 6.8 µM; 80% of 3,300 active;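 active = mean activation over triplicate wells above the hit cutoff derived from the earlier primary screen, cut at about 11% in these data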;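 also: 0% = DMSO low control and 100% = 2 mM sodium butyrate high control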
LXRb DAF12 ctr: LXR-beta agonism as DAF-12 counter-screen | activation, % at 6.8 µM | 3,300 tested, under 10 active | AID 743051 | shares compounds with hgDAF12 agonist | HEK293 Gal4-LXR luciferase reporter, 24 h;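 active = mean activation of the triplicate above a set limit carried over from the primary screen, none filed active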
* marks the source's active call; other numbers are inactive results; x = no result given; ! = not confirmed by another sample. An excerpt weighted towards active compounds, which were near 4.1% of everything screened.

SMILES	ssDAF-12 act	DAX1 inh-1	DAX1 inh-2	hcDAF12 agonist	hgDAF12 agonist	LXR ag	hcDAF12 conf	hgDAF12 conf	LXRb DAF12 ctr
Clc1nc2ccccc2cc1/C=N/Nc1nc2ccccc2[nH]1	1.7*	2	0	9.3*	14*	1	14*	17*	1
Oc1[nH]c2ccccc2c1N=Nc1ccccc1F	1	2	3	12*	16*	1	14*	21*	1
Nc1ccc2nn(-c3ccc(F)cc3)nc2c1	2.3*	2	4.3*	14*	16*	1	2	16*	1
CC1=CC(C)=Nc2ccc(C)cc2N1	0	4.1*	2	5.6*	16*	0	3	12*!	1
Cc1c(-c2ccc(Br)cc2)nc2ccccn12	1.4*	4.0*	1	8.4*	15*	1	7.5*	15*	1
Cc1cc(=O)oc2cc(Oc3ccc([N+](=O)[O-])cc3[N+](=O)[O-])ccc12	-1	0	0	-2	2	x	x	x	x
COC(=O)[C@H](CC(C)C)N(CCCc1cn(CC2CCCCC2)nn1)S(=O)(=O)c1ccccc1Br	-2	-2	x	-5	1	x	x	x	x
COC(=O)C1=C(C)N(C)C(=NCc2ccc(OC)cc2)NC1c1cccc(C(F)(F)F)c1 (stereo not given)	-1	1	x	-2	0	x	x	x	x
Cc1ccc(C)c(NC(=S)c2ccc3ccccc3n2)c1	2.0*	2	2	22*	17*	1	15*	17*	1
Cc1ccc2nc(-c3ccc(NC(=S)NCC(C)(C)CN(C)C)cc3)sc2c1	0	4.0*	13*	7.8*	18*	1	4	13*	1
Cc1ccc(NC(=O)CSCc2ccco2)cc1	1.3*	0	1	8.0*	17*	1	4	13*	0
Cc1ccc(C=NNc2ccc([N+](=O)[O-])cn2)cc1	0	2	4.8*	7.4*	18*	1	3	13*	1
OC(c1cccc(Cl)c1)c1nc(-c2csc3ccccc23)cs1 (stereo not given)	-2	-1	x	0	2	x	x	x	x
Cc1ccc2cc(NC(=O)c3cccc(F)c3)ccc2n1	0	3	3	8.2*	15*	1	4	20*	1
Cc1ccc(NC(=O)COc2ccccc2C(=O)Nc2ccccc2)cc1Cl	-1	0	-1	1	-2	x	x	x	x
O=C1NCCc2c1[nH]c1ccccc21	-1	0	1	-2	-1	x	x	x	x
O=C(NC1CCCC1)c1cc(-c2ccccc2Cl)on1	0	1	1	8.0*	14*	1	3	16*	1
Cc1ccc(NC(=O)c2onc(C)c2Cl)cc1	1	3	2	9.1*	18*	1	12*	16*	0
CC(=O)Nc1c2c(nn1-c1ccccc1C)CSC2	-1	2	0	-1	-1	x	x	x	x
Cc1ccccc1-c1cccc2c3c([nH]c12)[C@@H]1C[C@H]2[C@@H](CN1CC3)[C@H](C)ON2C	-1	0	x	-1	-4	x	x	x	x
Cc1ccc(C(=O)Nc2ccc3c(c2)OCCO3)o1	0	3	1	9.2*	13*	1	5	14*	1
COc1ccc(Br)cc1Cn1nnc(C(=O)Nc2ccc3c(c2)OCCO3)c1N	-2	-1	0	-2	-3	x	x	x	x
COC(=O)[C@]12C[C@H](CC(=O)NCc3ccc(OC)c(OC)c3)C(=O)N(Cc3ccc(Cl)cc3Cl)C1=C[C@H](COCc1ccccc1)O[C@@H]2C	-1	-1	x	0	1	x	x	x	x
O=C(CCC1CCN(Cc2ccccc2Cl)CC1)NC1CC1	-1	0	-1	-1	0	x	x	x	x
Cc1ccnc(NC(=O)c2cc3cc(F)ccc3s2)c1	2.4*	3	2	9.9*	22*	2	8.4*	19*	1
SMILES	ssDAF-12 act	DAX1 inh-1	DAX1 inh-2	hcDAF12 agonist	hgDAF12 agonist	LXR ag	hcDAF12 conf	hgDAF12 conf	LXRb DAF12 ctr
CC1CCC(NC(=O)c2ccc3c(c2)OCO3)CC1 (stereo not given)	1	9.1*	-1	9.0*	15*	1	8.6*	19*	1
O=C(/C=C/c1ccccc1Cl)Nc1ccccc1	2.6*	3	x	16*	20*	2	16*	25*	1
Cc1ccc(-c2nc3ccc(Cl)cn3c2Cc2cccc(Cl)c2)cc1	0	4.1*	x	6.6*	14*	1	3	8	0
CC1=CN2C(=N)/C(=C/c3ccco3)C(=O)N=C2S1	1.6*	4.0*	3	10*	16*	1	3	12*	1
c1ccc(-c2ccc(-c3ccccc3)[nH]2)cc1	0	3	3	6.8*	19*	1	3	15*	0
COC[C@H]1CCCN1c1cccc2c1S(=O)(=O)N1CC[C@@H](C1)O2	-1	-1	x	0	0	x	x	x	x
CCSc1nnc(NS(=O)(=O)c2ccc(C)cc2)s1	-1	1	-1	0	0	x	x	x	x
COCC(C)NC(=O)c1cc(-c2cccc(OC)c2)on1 (stereo not given)	-1	3	4	1	5	x	x	x	x
O=C(OC12CCCN(C1)/C(=C/c1ccccc1)C2)c1ccccc1 (stereo not given)	-1	0	x	-3	1	x	x	x	x
O=C(/C=C/c1ccccc1)c1c[nH]c2ccccc12	3.8*	3	4.3*	12*	20*	2	8.3*	19*	1
Cc1ccc(C(=O)Nc2sc3c(c2C#N)CCCCC3)cc1C	-1	1	1	3	6	x	x	x	x
COc1ccc(CC(=O)NNC(=O)c2ccc(Br)o2)cc1	-1	0	-1	0	0	x	x	x	x
O=C(Nc1ccc(-c2nc3cccnc3s2)cc1)c1cccnc1Cl	0	3.7*	2	7.9*	23*	2	5.6*	24*	1
CCCCCCSc1ccc(-c2nc3ccccn3c2NCCCC)cc1	-1	0	0	-2	3	x	x	x	x
CC(C)c1ccc2nc(NC(=O)C3CC3)sc2c1	0	3	4	7.0*	22*	1	3	17*	1
C[C@H](CO)N1C[C@H](C)[C@H](CN(C)C(=O)Nc2ccc(C(F)(F)F)cc2)Oc2ncc(Br)cc2C1=O	-1	-1	1	2	-2	x	x	x	x
CCOC(=O)Cc1csc(SCn2nnc3ccccc3c2=O)n1	-1	0	1	1	1	x	x	x	x
